Results filed as inconclusive are left out. Active and inactive are the calls of the source. The calls were made as follows, unless noted: active = hit-call score of the fitted dose curve at least 0.9, where 1 is the maximum; inconclusive = response in the unintended direction; inactive = score below 0.9.
Experiments:
[1] = ATG_TCF_b_cat_CIS: Attagene CIS-FACTORIAL HepG2 Assay for human T-Cell-Factor with beta-catenin (TCF/b-cat) (AID 2282965; active = hit-call score of the fitted dose curve at least 0.9, where 1 is the maximum; inactive = score below 0.9); details: HepG2 TCF/beta-catenin cis-reporter transcription, actives raise or lower the signal
How it was run: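 Endogenous TCF/LEF activity read as reporter transcript level via RT-PCR and capillary electrophoresis fluorescence in transfected HepG2, 24 h exposure; gain or loss of signal fitted against DMSO controls.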

[2] = ATG_TAL_CIS: Attagene CIS-FACTORIAL HepG2 Assay for human TAL Basal Promoter (AID 2282966; active = hit-call score of the fitted dose curve at least 0.9, where 1 is the maximum; inactive = score below 0.9;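 also: background control endpoint measuring basal TAL promoter reporter mRNA not a specific factor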); details: HepG2 Attagene cis-factorial TAL promoter reporter; actives raise or lower the signal
How it was run: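 Background-control endpoint: basal TAL promoter reporter transcripts in transiently transfected HepG2, measured 24 h after dosing. Read-out by RT-PCR with fluorescent primer extension and capillary electrophoresis; gain or loss of signal fitted relative to DMSO.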

[3] = ATG_TGFb_CIS: Attagene CIS-FACTORIAL HepG2 Assay for human Transforming Growth Factor (TGF) (AID 2282967; active = hit-call score of the fitted dose curve at least 0.9, where 1 is the maximum; inactive = score below 0.9); details: HepG2 Attagene CIS TGFb reporter, mRNA transcription; actives raise or lower the signal
How it was run: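 Liver HepG2 line, cis-factorial reporter panel, 24 h dosing. Quantitation: RT-PCR products labeled with 6-FAM, cut with HpaI, resolved by capillary electrophoresis; DMSO-referenced bidirectional analysis.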

[4] = ATG_VDRE_CIS: Attagene CIS-FACTORIAL HepG2 Assay for human Vitamin D Receptor Element (VDRE) (AID 2282968; active = hit-call score of the fitted dose curve at least 0.9, where 1 is the maximum; inactive = score below 0.9); details: HepG2 VDRE cis-reporter transcription, actives raise or lower the signal
How it was run: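 Measures endogenous factor activity through cis-element-driven reporter transcripts in transiently transfected HepG2. Cells are treated 24 h; reporter mRNA is quantified by RT-PCR and capillary electrophoresis; fitting is bidirectional.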

[5] = biological target: Estrogen receptor (Homo sapiens) (UniProt P03372); experiment: ATG_ERa_TRANS: Attagene TRANS-FACTORIAL HepG2 Assay for human Estrogen Receptor alpha (ERa) (AID 2282970); details: HepG2 Attagene TRANS ERa GAL4 reporter, mRNA
How it was run: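 Reporter transcripts were measured 24 h after dosing by RT-PCR with fluorescent primer extension and capillary electrophoresis. The system is transiently transfected HepG2 expressing exogenous NR-Gal4 chimeras driving GAL4-UAS reporters; DMSO is the baseline.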

[6] = biological target: X-box-binding protein 1 (Homo sapiens) (UniProt P17861); experiment: ATG_Xbp1_CIS: Attagene CIS-FACTORIAL HepG2 Assay for human X-box Binding Protein 1 (XBP1) (AID 2282972; active = hit-call score of the fitted dose curve at least 0.9, where 1 is the maximum; inactive = score below 0.9); details: HepG2 XBP1 cis-element reporter, Attagene multiplex; actives raise or lower the signal
How it was run: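 Changes in reporter transcript abundance, read by RT-PCR and capillary electrophoresis, reflect endogenous transcription factor activity. Transfected HepG2 cells received compound for 24 hours; DMSO defined baseline for bidirectional analysis.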

[7] = biological target: Glucocorticoid receptor (Homo sapiens) (UniProt P04150); experiment: ATG_GR_TRANS: Attagene TRANS-FACTORIAL HepG2 Assay for human Glucocorticoid Receptor (GR) (AID 2282978); details: HepG2 Attagene TRANS GR reporter, mRNA transcription;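 also: activators score as hits since higher reporter transcript over DMSO is fitted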
How it was run: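 HepG2 cells transiently transfected with multiplexed reporter units in which chimeric NR-GAL4 proteins drive GAL4-UAS reporters; 24 h compound exposure. Reporter mRNA measured by RT-PCR, 6-FAM labelling, HpaI digestion and capillary electrophoresis; gain-of-signal fitted versus DMSO.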

[8] = biological target: Bile acid receptor (Homo sapiens) (UniProt Q96RI1); experiment: ATG_FXR_TRANS: Attagene TRANS-FACTORIAL HepG2 Assay for Farnesoid X Receptor (FXR) (AID 2282979); details: HepG2 Attagene TRANS FXR-GAL4 reporter transcription;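 also: hits raise reporter mRNA above DMSO so AC50 marks FXR activation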
How it was run: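 Reporter transcripts from transfected HepG2 cells were measured 24 h after dosing, using RT-PCR with capillary electrophoresis of 6-FAM-labelled fragments. The read-out reflects activity of exogenous FXR-Gal4 chimera on GAL4-UAS units, with induction relative to DMSO.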

[9] = biological target: Hepatocyte nuclear factor 4-alpha (Homo sapiens) (UniProt P41235); experiment: ATG_HNF4a_TRANS: Attagene TRANS-FACTORIAL HepG2 Assay for human Hepatocyte Nuclear Factor 4 alpha (HNF4a) (AID 2282982); details: HepG2 HNF4a transactivation reporter, mRNA readout
How it was run: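 Multiplexed reporter assay: transfected HepG2, 24 h exposure, total RNA → oligo(dT) RT → PCR → 6-FAM extension → HpaI digest → CE fluorescence. DMSO = negative control.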

[10] = biological target: Transcriptional activator Myb (Homo sapiens) (UniProt P10242); experiment: ATG_Myb_CIS: Attagene CIS-FACTORIAL HepG2 Assay for human Myeloblastosis (Myb) Proto-Oncogene Transcription Factor (AID 2282986; active = hit-call score of the fitted dose curve at least 0.9, where 1 is the maximum; inactive = score below 0.9); details: HepG2 Attagene CIS-FACTORIAL Myb reporter transcription; actives raise or lower the signal
How it was run: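 HepG2 cells were transiently transfected with cis-regulated multiple reporter transcription units reflecting endogenous Myb activity, then exposed to compound for 24 hours. Reporter mRNA was measured by RT-PCR with capillary electrophoresis; bidirectional fitting versus DMSO baseline.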

[11] = ATG_GAL4_TRANS: Attagene TRANS-FACTORIAL HepG2 Assay for GAL4 (Internal Marker) (AID 2282976); details: HepG2 Attagene TRANS GAL4 internal marker reporter
How it was run: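 In transfected human HepG2 liver cells dosed 24 h, GAL4 reporter mRNA serves as a baseline marker. Detection by RT-PCR with fluorescent capillary electrophoresis, activity fitted upward relative to DMSO.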

[12] = biological target: Oxysterols receptor LXR-alpha (Homo sapiens) (UniProt Q13133); experiment: ATG_LXRa_TRANS: Attagene TRANS-FACTORIAL HepG2 Assay for human Liver X Receptor alpha (LXRa) (AID 2282980); details: HepG2 Attagene TRANS reporter, LXRa transactivation
How it was run: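 Chemical-induced reporter mRNA measured by RT-PCR with fluorescent labelling and capillary electrophoresis after 24 h dosing of transiently transfected HepG2 cells expressing exogenous NR-Gal4 chimeras; increases scored against DMSO baseline.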

[13] = biological target: Estrogen-related receptor gamma (Homo sapiens) (UniProt P62508); experiment: ATG_ERRg_TRANS: Attagene TRANS-FACTORIAL HepG2 Assay for human Estrogen-Related Receptor gamma (ERRg) (AID 2282977); details: HepG2 Attagene TRANS reporter, ERRg transactivation;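 also: hits increase reporter signal over DMSO so potencies reflect activators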
How it was run: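 Exogenous NR-Gal4 chimera activity was assessed in HepG2 cells bearing transfected GAL4-UAS reporters. After 24 h dosing, total RNA underwent RT-PCR, fluorescent primer extension and HpaI digestion before capillary electrophoresis, with gain of signal scored against DMSO.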

[14] = biological target: Oxysterols receptor LXR-beta (Homo sapiens) (UniProt P55055); experiment: ATG_LXRb_TRANS: Attagene TRANS-FACTORIAL HepG2 Assay for human Liver X Receptor beta (LXRb) (AID 2282981); details: HepG2 Attagene TRANS GAL4-LXRb reporter, mRNA
How it was run: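 After 24 h of chemical treatment, transfected HepG2 cells yield total RNA; reporter cDNA is PCR-amplified, FAM-labelled, HpaI-cut and run on capillary electrophoresis. Signal reflects chimeric LXRb-Gal4 activity on GAL4-UAS reporters.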

[15] = biological target: Steroid hormone receptor ERR1 (Homo sapiens) (UniProt P11474); experiment: ATG_ERRa_TRANS: Attagene TRANS-FACTORIAL HepG2 Assay for human Estrogen-Related Receptor alpha (ERRa) (AID 2282971); details: HepG2 Attagene TRANS reporter, ERRa transactivation
How it was run: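 Reporter transcripts from ERRa-Gal4 chimera activity measured in transiently transfected human HepG2 cells 24 hours after dosing, using RT-PCR with 6-FAM primer extension, HpaI digestion and capillary electrophoresis; DMSO is baseline.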

[16] = ATG_M_32_TRANS: Attagene TRANS-FACTORIAL HepG2 Assay for M32 Transcription Factor (Internal Marker) (AID 2282984); details: HepG2 Attagene TRANS M32 internal marker reporter
How it was run: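 Cell-based TRANS-format assay in HepG2: exogenous chimeric GAL4 reporter units transiently expressed, compounds applied 24 h. Reporter mRNA detected by RT-PCR plus capillary electrophoresis; this readout is an internal background marker.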

[17] = biological target: Nuclear receptor subfamily 4 group A member 2 (Homo sapiens) (UniProt P43354); experiment: ATG_NURR1_TRANS: Attagene TRANS-FACTORIAL HepG2 Assay for human Nuclear Receptor Related Protein 1 (NURR1) (AID 2282985); details: HepG2 Attagene TRANS reporter, mRNA readout
How it was run: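 Measures transcriptional activation by an exogenous NR-Gal4 chimera in transfected HepG2 liver cells. After 24 h, reporter RNA is reverse-transcribed, amplified and resolved by capillary electrophoresis; DMSO defines baseline.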

[18] = ATG_M_06_TRANS: Attagene TRANS-FACTORIAL HepG2 Assay for M06 Transcription Factor (Internal Marker) (AID 2282983); details: HepG2 Attagene TRANS M06 internal marker reporter
How it was run: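 Background-control reporter readout: after 24 h chemical exposure of transiently transfected HepG2 (GAL4-UAS reporter units), mRNA quantified by RT-PCR with fluorescent labeling and capillary electrophoresis. Gain-of-signal fitting against DMSO baseline.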

[19] = ATG_M_19_TRANS: Attagene TRANS-FACTORIAL HepG2 Assay for M19 Transcription Factor (Internal Marker) (AID 2282974); details: HepG2 Attagene TRANS-FACTORIAL M19 internal marker reporter
How it was run: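 HepG2 cells transiently transfected with multiple GAL4-UAS reporter transcription units were exposed to chemicals for 24 h. Reporter mRNA was read by RT-PCR, 6-FAM primer extension, HpaI digestion and capillary electrophoresis; gain of signal fitted relative to DMSO.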

Sequence of Glucocorticoid receptor (Homo sapiens) (P04150 whole entry, looked up, the tested form may be a part): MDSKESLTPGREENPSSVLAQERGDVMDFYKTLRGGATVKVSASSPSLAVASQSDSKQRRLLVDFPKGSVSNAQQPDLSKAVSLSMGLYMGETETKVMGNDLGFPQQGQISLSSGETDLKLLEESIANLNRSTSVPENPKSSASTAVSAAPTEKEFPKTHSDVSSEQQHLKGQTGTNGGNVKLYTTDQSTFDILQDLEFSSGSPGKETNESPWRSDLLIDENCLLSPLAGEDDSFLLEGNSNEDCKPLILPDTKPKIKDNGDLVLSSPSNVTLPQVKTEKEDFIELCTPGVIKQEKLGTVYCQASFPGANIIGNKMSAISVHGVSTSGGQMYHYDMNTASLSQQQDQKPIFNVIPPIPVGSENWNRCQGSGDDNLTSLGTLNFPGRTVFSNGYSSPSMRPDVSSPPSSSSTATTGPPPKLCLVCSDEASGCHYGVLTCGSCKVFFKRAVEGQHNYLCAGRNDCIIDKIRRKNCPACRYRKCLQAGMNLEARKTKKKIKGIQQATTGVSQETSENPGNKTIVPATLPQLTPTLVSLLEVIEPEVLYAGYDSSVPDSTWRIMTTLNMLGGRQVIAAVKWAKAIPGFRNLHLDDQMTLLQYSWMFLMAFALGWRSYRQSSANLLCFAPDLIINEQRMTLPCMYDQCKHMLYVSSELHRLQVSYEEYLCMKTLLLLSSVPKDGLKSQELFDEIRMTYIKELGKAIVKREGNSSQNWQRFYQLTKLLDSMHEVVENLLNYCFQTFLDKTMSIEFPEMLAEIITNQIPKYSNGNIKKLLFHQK
Sequence of Transcriptional activator Myb (Homo sapiens) (P10242 whole entry, looked up): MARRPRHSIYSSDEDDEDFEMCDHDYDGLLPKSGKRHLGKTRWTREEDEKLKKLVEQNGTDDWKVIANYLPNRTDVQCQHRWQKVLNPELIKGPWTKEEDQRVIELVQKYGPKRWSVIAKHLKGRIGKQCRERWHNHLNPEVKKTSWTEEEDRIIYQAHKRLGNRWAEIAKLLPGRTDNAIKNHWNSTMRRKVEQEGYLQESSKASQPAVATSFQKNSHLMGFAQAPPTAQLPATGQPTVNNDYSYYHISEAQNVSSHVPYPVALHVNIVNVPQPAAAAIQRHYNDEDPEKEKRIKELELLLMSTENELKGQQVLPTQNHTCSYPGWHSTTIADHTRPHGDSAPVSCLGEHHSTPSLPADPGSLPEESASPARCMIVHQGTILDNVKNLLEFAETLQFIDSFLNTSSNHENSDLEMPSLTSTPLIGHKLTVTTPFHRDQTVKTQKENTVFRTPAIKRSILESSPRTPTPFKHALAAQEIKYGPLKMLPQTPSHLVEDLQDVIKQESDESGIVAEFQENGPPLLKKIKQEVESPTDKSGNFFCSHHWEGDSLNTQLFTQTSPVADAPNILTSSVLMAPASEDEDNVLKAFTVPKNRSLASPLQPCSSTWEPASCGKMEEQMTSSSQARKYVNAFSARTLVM
Sequence of X-box-binding protein 1 (Homo sapiens) (P17861 whole entry, looked up): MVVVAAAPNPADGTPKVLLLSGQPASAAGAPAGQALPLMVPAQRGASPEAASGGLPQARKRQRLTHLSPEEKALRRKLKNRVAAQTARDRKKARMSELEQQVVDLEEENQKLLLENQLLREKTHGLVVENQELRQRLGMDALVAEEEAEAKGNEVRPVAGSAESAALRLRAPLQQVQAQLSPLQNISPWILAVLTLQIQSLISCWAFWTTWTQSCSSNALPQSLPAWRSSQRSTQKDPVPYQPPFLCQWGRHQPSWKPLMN
Sequence of Estrogen receptor (Homo sapiens) (P03372 whole entry, looked up, the tested form may be a part): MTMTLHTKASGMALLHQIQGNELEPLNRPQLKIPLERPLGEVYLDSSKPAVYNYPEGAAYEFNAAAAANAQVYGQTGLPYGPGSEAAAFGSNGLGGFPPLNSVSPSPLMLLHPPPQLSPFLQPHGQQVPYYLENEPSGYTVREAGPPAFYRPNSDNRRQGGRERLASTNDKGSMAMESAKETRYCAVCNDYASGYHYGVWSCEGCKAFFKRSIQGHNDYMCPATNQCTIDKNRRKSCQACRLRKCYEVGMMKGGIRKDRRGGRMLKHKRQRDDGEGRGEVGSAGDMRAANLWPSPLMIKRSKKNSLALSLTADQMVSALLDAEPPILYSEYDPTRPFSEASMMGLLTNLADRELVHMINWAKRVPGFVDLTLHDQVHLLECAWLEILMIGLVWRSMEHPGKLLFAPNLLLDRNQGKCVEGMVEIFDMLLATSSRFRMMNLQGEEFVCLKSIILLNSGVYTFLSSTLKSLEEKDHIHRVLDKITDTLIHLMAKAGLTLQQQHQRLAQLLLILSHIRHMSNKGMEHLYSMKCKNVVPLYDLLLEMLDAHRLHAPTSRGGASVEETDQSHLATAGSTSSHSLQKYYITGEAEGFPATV
Sequence of Bile acid receptor (Homo sapiens) (Q96RI1 whole entry, looked up, the tested form may be a part): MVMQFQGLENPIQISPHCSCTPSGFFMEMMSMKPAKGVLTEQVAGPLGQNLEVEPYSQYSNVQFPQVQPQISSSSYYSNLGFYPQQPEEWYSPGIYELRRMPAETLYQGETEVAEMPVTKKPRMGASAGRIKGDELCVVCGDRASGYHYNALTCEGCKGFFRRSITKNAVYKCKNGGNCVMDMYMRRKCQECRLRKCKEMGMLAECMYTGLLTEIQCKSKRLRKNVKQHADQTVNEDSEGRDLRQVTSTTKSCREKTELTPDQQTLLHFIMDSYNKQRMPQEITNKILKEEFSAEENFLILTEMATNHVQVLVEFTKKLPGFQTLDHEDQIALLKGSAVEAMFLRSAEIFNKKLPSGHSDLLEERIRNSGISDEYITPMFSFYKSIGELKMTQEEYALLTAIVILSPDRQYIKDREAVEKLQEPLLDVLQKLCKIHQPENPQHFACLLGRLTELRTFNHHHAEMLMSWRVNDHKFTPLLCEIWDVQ
Sequence of Nuclear receptor subfamily 4 group A member 2 (Homo sapiens) (P43354 whole entry, looked up, the tested form may be a part): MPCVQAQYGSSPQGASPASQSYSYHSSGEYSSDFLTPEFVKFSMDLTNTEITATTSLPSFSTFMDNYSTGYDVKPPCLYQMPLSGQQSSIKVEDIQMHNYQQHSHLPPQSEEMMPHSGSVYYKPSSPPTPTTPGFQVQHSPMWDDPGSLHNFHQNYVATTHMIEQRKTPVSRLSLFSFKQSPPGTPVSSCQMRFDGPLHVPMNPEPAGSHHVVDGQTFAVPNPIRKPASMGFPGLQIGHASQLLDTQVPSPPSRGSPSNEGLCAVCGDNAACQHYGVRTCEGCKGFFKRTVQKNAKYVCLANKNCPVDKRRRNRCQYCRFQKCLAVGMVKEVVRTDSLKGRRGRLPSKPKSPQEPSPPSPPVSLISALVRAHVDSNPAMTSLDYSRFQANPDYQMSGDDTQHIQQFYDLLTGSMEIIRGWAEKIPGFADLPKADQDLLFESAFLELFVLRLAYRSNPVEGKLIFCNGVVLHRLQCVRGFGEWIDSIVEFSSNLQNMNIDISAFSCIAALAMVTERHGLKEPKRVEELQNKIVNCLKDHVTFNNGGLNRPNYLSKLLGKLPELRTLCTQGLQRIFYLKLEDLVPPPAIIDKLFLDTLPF
Sequence of Hepatocyte nuclear factor 4-alpha (Homo sapiens) (P41235 whole entry, looked up): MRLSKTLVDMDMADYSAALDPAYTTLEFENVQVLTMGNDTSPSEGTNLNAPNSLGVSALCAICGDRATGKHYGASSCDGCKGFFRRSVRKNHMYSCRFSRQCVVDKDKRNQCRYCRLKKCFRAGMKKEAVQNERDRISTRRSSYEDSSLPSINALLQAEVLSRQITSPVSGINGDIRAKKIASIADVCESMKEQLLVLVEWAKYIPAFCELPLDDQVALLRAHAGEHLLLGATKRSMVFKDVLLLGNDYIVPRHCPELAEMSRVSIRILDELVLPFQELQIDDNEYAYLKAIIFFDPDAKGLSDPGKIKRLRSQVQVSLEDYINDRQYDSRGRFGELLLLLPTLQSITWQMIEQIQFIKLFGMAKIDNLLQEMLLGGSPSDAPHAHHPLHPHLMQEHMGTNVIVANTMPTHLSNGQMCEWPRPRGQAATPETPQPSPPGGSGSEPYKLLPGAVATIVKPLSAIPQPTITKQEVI
Sequence of Oxysterols receptor LXR-alpha (Homo sapiens) (Q13133 whole entry, looked up, the tested form may be a part): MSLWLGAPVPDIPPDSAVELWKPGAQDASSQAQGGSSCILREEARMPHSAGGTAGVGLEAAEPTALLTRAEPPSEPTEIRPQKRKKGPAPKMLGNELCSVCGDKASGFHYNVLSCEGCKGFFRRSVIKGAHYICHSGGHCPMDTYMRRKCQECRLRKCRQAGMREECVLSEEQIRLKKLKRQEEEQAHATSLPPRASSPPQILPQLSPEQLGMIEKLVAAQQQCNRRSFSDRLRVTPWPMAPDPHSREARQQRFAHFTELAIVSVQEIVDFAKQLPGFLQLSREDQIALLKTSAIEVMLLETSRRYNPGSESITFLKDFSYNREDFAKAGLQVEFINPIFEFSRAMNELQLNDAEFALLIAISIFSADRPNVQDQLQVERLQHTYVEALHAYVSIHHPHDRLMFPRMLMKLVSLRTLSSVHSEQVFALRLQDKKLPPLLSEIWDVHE
Sequence of Steroid hormone receptor ERR1 (Homo sapiens) (P11474 whole entry, looked up, the tested form may be a part): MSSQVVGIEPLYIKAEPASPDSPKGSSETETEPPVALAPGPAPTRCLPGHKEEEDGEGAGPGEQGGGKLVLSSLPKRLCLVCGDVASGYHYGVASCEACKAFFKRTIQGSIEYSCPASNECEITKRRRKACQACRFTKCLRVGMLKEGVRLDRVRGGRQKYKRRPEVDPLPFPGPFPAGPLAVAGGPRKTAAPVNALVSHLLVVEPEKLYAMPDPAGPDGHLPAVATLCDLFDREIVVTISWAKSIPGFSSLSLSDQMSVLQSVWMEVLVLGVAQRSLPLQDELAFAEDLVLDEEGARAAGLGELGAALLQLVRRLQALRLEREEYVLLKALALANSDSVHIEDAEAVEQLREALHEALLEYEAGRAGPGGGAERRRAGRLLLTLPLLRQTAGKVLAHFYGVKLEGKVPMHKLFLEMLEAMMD

## CSc1ccc(Cl)cc1
[1]
  outcome: inactive
[2]
  outcome: inactive
[3]
  outcome: inactive
[4]
  outcome: inactive
[5]
  outcome: inactive
[6]
  outcome: inactive
[7]
  outcome: inactive
[8]
  outcome: inactive
[9]
  outcome: inactive
[10]
  outcome: inactive

## CCc1cccc(C)c1N(C(=O)C(=O)O)C(C)COC (stereo not given)
[1]
  outcome: inactive
[2]
  outcome: inactive
[3]
  outcome: inactive
[4]
  outcome: inactive
[6]
  outcome: inactive
[11]
  outcome: inactive
[7]
  outcome: inactive
[8]
  outcome: inactive
[12]
  outcome: inactive

## CCCCCCCCCCCCCCCCC
[1]
  outcome: inactive
[2]
  outcome: inactive
[3]
  outcome: inactive
[4]
  outcome: inactive
[5]
  outcome: inactive
[6]
  outcome: inactive
[13]
  outcome: inactive
[8]
  outcome: inactive
[12]
  outcome: inactive
[14]
  outcome: inactive
[9]
  outcome: inactive
[10]
  outcome: inactive

## c1ccc(C[P+](c2ccccc2)(c2ccccc2)c2ccccc2)cc1
[1]
  outcome: inactive
[2]
  outcome: inactive
[3]
  outcome: inactive
[4]
  outcome: inactive
[15]
  outcome: inactive
[11]
  outcome: inactive
[7]
  outcome: inactive
[8]
  outcome: inactive
[14]
  outcome: inactive
[16]
  outcome: inactive
[17]
  outcome: inactive
[10]
  outcome: inactive

## O=C(O)CCC(F)(F)C(F)(F)C(F)(F)C(F)(F)C(F)(F)C(F)(F)C(F)(F)F
[1]
  AC50: 150 µM (active)
[2]
  outcome: inactive
[3]
  outcome: inactive
[4]
  outcome: inactive
[5]
  outcome: inactive
[7]
  outcome: inactive
[8]
  outcome: inactive
[12]
  outcome: inactive
[17]
  outcome: inactive
[10]
  outcome: inactive

## O=C(O)C(F)(F)OC(F)(F)C(F)(F)OC(F)(F)C(F)(F)OC(F)(F)F
[1]
  outcome: inactive
[2]
  outcome: inactive
[3]
  outcome: inactive
[4]
  outcome: inactive
[6]
  outcome: inactive
[8]
  outcome: inactive
[12]
  outcome: inactive
[18]
  outcome: inactive
[10]
  outcome: inactive

## C[Si](C)O[Si](C)C
[1]
  outcome: inactive
[2]
  outcome: inactive
[3]
  outcome: inactive
[4]
  outcome: inactive
[6]
  outcome: inactive
[19]
  outcome: inactive
[11]
  outcome: inactive
[7]
  outcome: inactive
[8]
  outcome: inactive
[12]
  outcome: inactive
[14]
  outcome: inactive

## CCOC(=O)CCC(C)=O
[1]
  outcome: inactive
[2]
  outcome: inactive
[3]
  outcome: inactive
[4]
  outcome: inactive
[6]
  outcome: inactive
[11]
  outcome: inactive
[13]
  outcome: inactive
[8]
  outcome: inactive
[12]
  outcome: inactive
[14]
  outcome: inactive
[16]
  outcome: inactive
[10]
  outcome: inactive

## NCC(F)(F)C(F)(F)C(F)(F)C(F)(F)C(F)(F)C(F)(F)C(F)(F)C(F)(F)F
[1]
  outcome: inactive
[2]
  outcome: inactive
[3]
  outcome: inactive
[4]
  outcome: inactive
[15]
  outcome: inactive
[6]
  outcome: inactive
[11]
  outcome: inactive
[7]
  outcome: inactive
[8]
  outcome: inactive
[12]
  outcome: inactive
[18]
  outcome: inactive
[10]
  outcome: inactive

## CCOC(OCC)OCC
[1]
  outcome: inactive
[2]
  outcome: inactive
[3]
  outcome: inactive
[4]
  outcome: inactive
[6]
  outcome: inactive
[11]
  outcome: inactive
[7]
  outcome: inactive
[8]
  outcome: inactive
[14]
  outcome: inactive
[9]
  outcome: inactive
[16]
  outcome: inactive
[10]
  outcome: inactive

## C=C(C)C(=O)OCC(F)(F)C(F)(F)C(F)(F)C(F)F
[1]
  outcome: inactive
[2]
  outcome: inactive
[3]
  outcome: inactive
[4]
  outcome: inactive
[15]
  outcome: inactive
[19]
  outcome: inactive
[11]
  outcome: inactive
[7]
  outcome: inactive
[8]
  outcome: inactive
[12]
  outcome: inactive
[14]
  outcome: inactive
[9]
  outcome: inactive
[18]
  outcome: inactive
[16]
  outcome: inactive
[17]
  outcome: inactive
[10]
  outcome: inactive
